Assays:
Assay in all cases: DAPPL (digital affinity profiling via proximity ligation, sequencing); 10 mM Tris-HCl pH 7.5, 50 mM NaCl, 1 mM DTT, 4% glycerol, room temperature, 30 min; GST-TFs on glutathione beads, 16-mer random dsDNA library, 0.1% formaldehyde crosslink after washing; high values mean tight binding
Conditions in all cases: protein: recombinant; tags: N-terminal GST; dsDNA, one strand shown
ERF = biological target: T1, ERF (Homo sapiens, UniProt P50548 1-548)
T1 sequence: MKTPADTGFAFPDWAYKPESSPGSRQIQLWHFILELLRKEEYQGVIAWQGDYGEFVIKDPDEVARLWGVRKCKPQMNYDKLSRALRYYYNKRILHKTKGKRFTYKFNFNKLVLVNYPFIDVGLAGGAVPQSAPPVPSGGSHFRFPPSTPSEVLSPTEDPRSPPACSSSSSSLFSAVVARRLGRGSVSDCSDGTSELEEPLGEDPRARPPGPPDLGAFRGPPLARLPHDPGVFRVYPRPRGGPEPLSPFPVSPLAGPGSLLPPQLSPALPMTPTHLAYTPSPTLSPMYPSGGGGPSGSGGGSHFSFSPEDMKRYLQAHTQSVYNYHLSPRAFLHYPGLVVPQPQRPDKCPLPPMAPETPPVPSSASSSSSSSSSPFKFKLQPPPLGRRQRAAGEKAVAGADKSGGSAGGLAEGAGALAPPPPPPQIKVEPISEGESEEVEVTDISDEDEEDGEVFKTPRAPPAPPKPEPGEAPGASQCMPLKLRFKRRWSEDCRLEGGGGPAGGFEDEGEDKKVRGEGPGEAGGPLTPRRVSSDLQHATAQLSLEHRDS
In short: (§1)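 Each value of binding signal is a hexamer's read frequency for a factor divided by the same hexamer's frequency in the tag-only sample. Barcoded, bead-captured GST fusions of human transcription factors made in yeast were pooled with that sample and incubated with 200 nmole of a random double-stranded 16-mer DNA library in Tris/NaCl/DTT/glycerol buffer at room temperature for 30 min. Washing, 0.1% formaldehyde crosslinking, proximity ligation, PCR and Illumina NextSeq500 sequencing followed.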

ETV3L = biological target: T2, ETV3L (Homo sapiens, UniProt Q6ZN32 1-361)
T2 sequence: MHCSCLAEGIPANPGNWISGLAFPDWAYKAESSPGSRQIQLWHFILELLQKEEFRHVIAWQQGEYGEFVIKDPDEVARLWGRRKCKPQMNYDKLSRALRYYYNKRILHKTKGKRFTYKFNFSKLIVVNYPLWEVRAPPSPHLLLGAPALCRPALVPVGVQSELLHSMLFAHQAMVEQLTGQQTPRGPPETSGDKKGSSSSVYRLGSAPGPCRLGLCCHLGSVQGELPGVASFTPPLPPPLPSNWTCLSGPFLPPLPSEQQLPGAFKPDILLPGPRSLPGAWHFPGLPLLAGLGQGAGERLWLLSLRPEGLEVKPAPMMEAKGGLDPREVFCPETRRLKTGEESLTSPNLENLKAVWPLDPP
In short: as §1

SPDEF = biological target: T3, SPDEF (Homo sapiens, UniProt O95238 1-335)
T3 sequence: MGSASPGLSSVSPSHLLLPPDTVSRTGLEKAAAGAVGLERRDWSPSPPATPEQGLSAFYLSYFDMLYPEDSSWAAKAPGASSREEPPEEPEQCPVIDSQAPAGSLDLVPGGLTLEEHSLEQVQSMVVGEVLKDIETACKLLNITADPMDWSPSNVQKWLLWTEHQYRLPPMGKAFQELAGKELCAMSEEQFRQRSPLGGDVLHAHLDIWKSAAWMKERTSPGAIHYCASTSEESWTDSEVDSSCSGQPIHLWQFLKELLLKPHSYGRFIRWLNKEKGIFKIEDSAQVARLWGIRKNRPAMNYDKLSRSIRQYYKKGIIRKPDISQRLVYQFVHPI
In short: as §1

ELF5 = biological target: T4, ELF5 (Homo sapiens, UniProt Q9UKW6-2 1-255)
T4 sequence: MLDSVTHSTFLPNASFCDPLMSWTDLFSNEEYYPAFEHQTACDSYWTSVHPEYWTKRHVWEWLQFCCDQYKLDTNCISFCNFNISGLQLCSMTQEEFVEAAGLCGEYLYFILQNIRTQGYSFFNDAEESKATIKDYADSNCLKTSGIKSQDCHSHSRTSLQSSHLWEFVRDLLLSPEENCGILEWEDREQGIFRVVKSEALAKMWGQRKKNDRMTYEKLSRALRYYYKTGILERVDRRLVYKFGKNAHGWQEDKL
In short: as §1

ETV3 = biological target: T5, ETV3 (Homo sapiens, UniProt P41162-2 1-143)
T5 sequence: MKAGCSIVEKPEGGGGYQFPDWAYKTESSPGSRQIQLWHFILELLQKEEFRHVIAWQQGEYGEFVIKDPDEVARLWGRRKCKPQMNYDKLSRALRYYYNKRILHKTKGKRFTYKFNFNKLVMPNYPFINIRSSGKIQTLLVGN
In short: as §1

ETV6 = ETV6 (Homo sapiens, UniProt P41212 1-452)
In short: as §1

ETS2 = biological target: T6, ETS2 (Homo sapiens, UniProt P15036 1-469)
T6 sequence: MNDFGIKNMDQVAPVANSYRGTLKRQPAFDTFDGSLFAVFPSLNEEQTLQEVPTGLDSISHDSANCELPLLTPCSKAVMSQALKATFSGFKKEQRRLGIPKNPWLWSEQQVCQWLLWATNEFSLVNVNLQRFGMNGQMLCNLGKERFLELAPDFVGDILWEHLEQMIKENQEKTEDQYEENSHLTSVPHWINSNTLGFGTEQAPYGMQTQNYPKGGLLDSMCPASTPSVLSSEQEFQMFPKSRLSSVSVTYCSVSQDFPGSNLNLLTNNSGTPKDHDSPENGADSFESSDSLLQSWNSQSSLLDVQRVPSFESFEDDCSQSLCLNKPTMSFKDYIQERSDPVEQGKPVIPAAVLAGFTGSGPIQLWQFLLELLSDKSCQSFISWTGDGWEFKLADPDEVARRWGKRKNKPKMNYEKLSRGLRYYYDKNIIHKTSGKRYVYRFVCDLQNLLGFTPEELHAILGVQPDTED
In short: as §1

ETV7 = biological target: T7, ETV7 (Homo sapiens, UniProt Q9Y603 1-341)
T7 sequence: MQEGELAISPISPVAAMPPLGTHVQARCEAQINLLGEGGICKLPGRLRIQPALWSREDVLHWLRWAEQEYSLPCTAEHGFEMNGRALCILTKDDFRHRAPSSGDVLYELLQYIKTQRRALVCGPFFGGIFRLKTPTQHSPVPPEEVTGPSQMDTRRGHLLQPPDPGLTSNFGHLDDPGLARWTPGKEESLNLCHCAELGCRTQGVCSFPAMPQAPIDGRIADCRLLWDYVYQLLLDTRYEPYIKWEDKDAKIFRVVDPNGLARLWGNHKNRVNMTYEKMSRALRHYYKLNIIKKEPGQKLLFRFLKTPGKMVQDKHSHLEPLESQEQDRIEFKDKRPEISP
In short: as §1

ETV6, sequence (P41212 whole entry): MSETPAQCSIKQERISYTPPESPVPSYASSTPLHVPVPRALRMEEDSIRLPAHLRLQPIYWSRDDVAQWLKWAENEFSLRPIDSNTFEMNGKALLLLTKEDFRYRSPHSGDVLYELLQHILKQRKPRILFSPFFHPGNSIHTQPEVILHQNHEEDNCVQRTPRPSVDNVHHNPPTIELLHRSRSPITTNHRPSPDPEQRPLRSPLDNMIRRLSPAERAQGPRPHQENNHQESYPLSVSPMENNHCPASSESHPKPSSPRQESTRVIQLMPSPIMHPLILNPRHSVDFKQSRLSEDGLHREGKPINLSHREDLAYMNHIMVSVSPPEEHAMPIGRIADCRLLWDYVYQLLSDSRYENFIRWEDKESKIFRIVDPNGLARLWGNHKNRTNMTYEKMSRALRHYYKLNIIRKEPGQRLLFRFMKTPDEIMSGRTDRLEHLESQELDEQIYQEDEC

| Sequence | binding signal (ERF) | binding signal (ETV3L) | binding signal (SPDEF) | binding signal (ELF5) | binding signal (ETV3) | binding signal (ETV6) | binding signal (ETS2) | binding signal (ETV7) |
| --- | --- | --- | --- | --- | --- | --- | --- | --- |
| CACCAA | 1.18 fold enrichment (6-mer frequency, TF over GST control) | 1.06 fold enrichment (6-mer frequency, TF over GST control) | 1.03 fold enrichment (6-mer frequency, TF over GST control) | 1.03 fold enrichment (6-mer frequency, TF over GST control) | 1.1 fold enrichment (6-mer frequency, TF over GST control) | 1.07 fold enrichment (6-mer frequency, TF over GST control) |  |  |
| TAGTCT | 1.17 fold enrichment (6-mer frequency, TF over GST control) | 1.04 fold enrichment (6-mer frequency, TF over GST control) |  | 1.04 fold enrichment (6-mer frequency, TF over GST control) | 1.12 fold enrichment (6-mer frequency, TF over GST control) | 1.02 fold enrichment (6-mer frequency, TF over GST control) | 1.09 fold enrichment (6-mer frequency, TF over GST control) |  |
| TATCAA | 1.08 fold enrichment (6-mer frequency, TF over GST control) | 1.06 fold enrichment (6-mer frequency, TF over GST control) |  |  | 1.04 fold enrichment (6-mer frequency, TF over GST control) |  | 1.05 fold enrichment (6-mer frequency, TF over GST control) | 1.09 fold enrichment (6-mer frequency, TF over GST control) |
| GAACAT | 1.1 fold enrichment (6-mer frequency, TF over GST control) | 1.01 fold enrichment (6-mer frequency, TF over GST control) |  | 1.09 fold enrichment (6-mer frequency, TF over GST control) | 1.08 fold enrichment (6-mer frequency, TF over GST control) | 1.07 fold enrichment (6-mer frequency, TF over GST control) | 1 fold enrichment (6-mer frequency, TF over GST control) | 1.11 fold enrichment (6-mer frequency, TF over GST control) |
| AGGCTC | 1.14 fold enrichment (6-mer frequency, TF over GST control) | 1.08 fold enrichment (6-mer frequency, TF over GST control) |  | 1.04 fold enrichment (6-mer frequency, TF over GST control) | 1.01 fold enrichment (6-mer frequency, TF over GST control) | 1.16 fold enrichment (6-mer frequency, TF over GST control) | 1.02 fold enrichment (6-mer frequency, TF over GST control) | 1.04 fold enrichment (6-mer frequency, TF over GST control) |
| TTCGGC | 1.13 fold enrichment (6-mer frequency, TF over GST control) | 1.05 fold enrichment (6-mer frequency, TF over GST control) |  | 1.01 fold enrichment (6-mer frequency, TF over GST control) | 1.13 fold enrichment (6-mer frequency, TF over GST control) |  |  | 1.19 fold enrichment (6-mer frequency, TF over GST control) |
| CATGGG | 1.01 fold enrichment (6-mer frequency, TF over GST control) | 1.14 fold enrichment (6-mer frequency, TF over GST control) |  | 1.04 fold enrichment (6-mer frequency, TF over GST control) |  | 1.01 fold enrichment (6-mer frequency, TF over GST control) |  | 1.03 fold enrichment (6-mer frequency, TF over GST control) |
| CTACAG | 1.01 fold enrichment (6-mer frequency, TF over GST control) | 1.13 fold enrichment (6-mer frequency, TF over GST control) | 1.09 fold enrichment (6-mer frequency, TF over GST control) | 1.08 fold enrichment (6-mer frequency, TF over GST control) |  | 1.03 fold enrichment (6-mer frequency, TF over GST control) |  |  |
| CTATAG | 1.03 fold enrichment (6-mer frequency, TF over GST control) | 1.05 fold enrichment (6-mer frequency, TF over GST control) |  | 1.05 fold enrichment (6-mer frequency, TF over GST control) | 1.09 fold enrichment (6-mer frequency, TF over GST control) | 1.04 fold enrichment (6-mer frequency, TF over GST control) | 1 fold enrichment (6-mer frequency, TF over GST control) |  |
| GTCCAC | 1.07 fold enrichment (6-mer frequency, TF over GST control) | 1.12 fold enrichment (6-mer frequency, TF over GST control) |  |  |  | 1.03 fold enrichment (6-mer frequency, TF over GST control) | 1.05 fold enrichment (6-mer frequency, TF over GST control) | 1.01 fold enrichment (6-mer frequency, TF over GST control) |
| ATCATT | 1.13 fold enrichment (6-mer frequency, TF over GST control) | 1.07 fold enrichment (6-mer frequency, TF over GST control) |  |  |  | 1.06 fold enrichment (6-mer frequency, TF over GST control) | 1.01 fold enrichment (6-mer frequency, TF over GST control) | 1.01 fold enrichment (6-mer frequency, TF over GST control) |
| GCCCCC | 1.24 fold enrichment (6-mer frequency, TF over GST control) | 1.16 fold enrichment (6-mer frequency, TF over GST control) |  | 1.04 fold enrichment (6-mer frequency, TF over GST control) | 1.21 fold enrichment (6-mer frequency, TF over GST control) | 1.05 fold enrichment (6-mer frequency, TF over GST control) | 1.03 fold enrichment (6-mer frequency, TF over GST control) |  |

— publication PMC7862700, “An all-to-all approach to the identification of sequence-specific readers for epigenetic DNA modifications on cytosine”
